Assay outcomes: PubChem BioAssay, The Scripps Research Institute Molecular Screening Center
S1P4 agonist: agonists of human S1P4 receptor; AID 1509; O95977; 220,000 compounds, 0.35% hits; activation, % at 4.98 µM; S1P4-expressing cell line, agonist reporter assay; in the data active = activation above about 11%;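 note: 0% = DMSO vehicle and 100% = reference agonist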
Pf gametocyte: kills late stage P. falciparum gametocytes. P. falciparum stage V gametocytes, ATP luminescence, 24 h. inhibition, % at 10.9 µM. 150,000 compounds, 0.065% hits. AID 743093;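 active = inhibition above the mean plus 3 SD of compounds within the control limits, set per campaign, cut at about 38% in these data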;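 note: 0% = DMSO wells and 100% = medium only without gametocytes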
S1P4 antagonist: human S1P4 receptor antagonism; 220,000 compounds, 0.26% hits; inhibition, % at 4.98 µM; O95977; S1P4-expressing cells, antagonist mode, reporter read-out; in the data active = inhibition above about 29%;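 note: 0% = wells stimulated with agonist and 100% = vehicle wells without agonist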
S1P3 antagonist: blocks the human S1P3 receptor. Q99500. 170,000 compounds, 0.27% hits. AID 485. inhibition, % at 4.98 µM. CHO S1P3 NFAT-BLA reporter, FRET fluorescence, antagonist mode;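 active = inhibition above the plate cutoff, the mean inhibition of test wells on that plate plus 3 SD, cut at about 28% in these data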;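 note: cells challenged with S1P at its EC80 of 0.8 µM; blue over green emission ratio from cleaved BLA substrate after 4 h stimulation; 0% = S1P-stimulated wells and 100% = unstimulated DMSO-only wells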
Target sequence (Q99500 whole entry, looked up): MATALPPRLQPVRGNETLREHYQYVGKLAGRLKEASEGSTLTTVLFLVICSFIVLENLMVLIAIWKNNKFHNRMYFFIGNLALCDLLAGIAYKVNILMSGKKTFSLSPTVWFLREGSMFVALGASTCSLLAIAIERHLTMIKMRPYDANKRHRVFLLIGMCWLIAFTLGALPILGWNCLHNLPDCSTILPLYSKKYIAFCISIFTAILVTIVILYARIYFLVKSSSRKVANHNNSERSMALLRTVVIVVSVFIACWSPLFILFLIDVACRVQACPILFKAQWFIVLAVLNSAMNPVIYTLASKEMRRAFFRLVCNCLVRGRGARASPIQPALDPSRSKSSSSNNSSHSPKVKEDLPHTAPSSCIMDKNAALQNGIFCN
Hsp70 activator: Hsp70 transcriptional activation, primary screen; AID 1203; activation, % at 10 µM; 200,000 compounds, 0.04% hits; HeLa Hsp70 promoter luciferase reporter, luminescence; scaled: vehicle 0, proteasome-inhibitor control 100%;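 active = activation above the mean across all tested compounds plus 3 SD, cutoff set per campaign, cut at about 5.5% in these data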;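 note: 100% = MG132 at 30 µM as the positive control and 0% = DMSO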
S1P4 antag conf: confirmation of human S1P4 receptor antagonists | shares compounds with S1P4 antagonist | S1P4-expressing cell line, antagonist mode, reporter read-out | 520 compounds, 71% hits | inhibition, % at 4.98 µM; in the data active = inhibition above about 30%
S1P1 antagonist: human S1P1 antagonism as S1P4 antagonist counter-screen. 520 compounds, 37% hits. inhibition, % at 4.98 µM. shares compounds with S1P4 antagonist. cell-based S1P1 antagonist counterscreen, inhibition; in the data active = inhibition above about 40%;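 note: receptor stimulated with S1P near its EC80; 0% = agonist stimulated wells and 100% = vehicle only wells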
Starred values were filed as active, the others as inactive; . = no result shown; ! = not confirmed by another sample. An excerpt weighted towards active compounds, which were near 0.83% of everything screened.

SMILES	S1P4 agonist	Pf gametocyte	S1P4 antagonist	S1P3 antagonist	Hsp70 activator	S1P4 antag conf	S1P1 antagonist
Cc1ccc(NC(=O)C(c2ccccc2)N(C)C)cc1Cl (configuration not stated)	0.4	.	34.0*	-9.9	-0.1	30.9*	29.1
COc1cc(SC)ccc1C(=O)Nc1ccc(C)cc1C	-1.6	.	34.1*	11.0	0.0	54.9*	15.1
CC(NCC1(N2CCOCC2)CCCCC1)C(=O)Nc1ccc(Cl)cc1Cl (configuration not stated)	-0.9	-28.1	18.8	3.0	0.6	.	.
Cn1c(Cc2ccccc2)nnc1SCC(=O)NCCc1ccccc1	-0.3	-3.9	-13.2	-9.2	0.0	.	.
O=S1(=O)C=C(Sc2nc3ccccc3s2)c2ccccc21	0.6	.	54.8*	6.3	3.1	113.3*	58.9*
CC(C)(C)C(=O)Cn1ncc(Br)c(Br)c1=O	-3.7	14.3	64.4*	-0.5	-0.3	93.4*	34.4
CC(C)(C)NC(=O)CN(C(=O)c1csnn1)c1cccc2c1CCCC2	-0.8	.	-12.8	4.8	-0.3	.	.
CCOC(=O)CNc1ccc(C(=O)OCC)cc1[N+](=O)[O-]	2.3	22.9	-14.5	1.9	-0.3	.	.
Cc1ccc2c(CC(=O)NCCc3ccc(S(N)(=O)=O)cc3)coc2c1	0.1	16.8	1.6	-13.0	.	.	.
CC(=O)Nc1ccc(OC(=O)c2ccc(Br)c([N+](=O)[O-])c2)cc1	-1.7	-7.3	47.9*	-16.1	-0.3	67.6*	35.0
O=C(NCc1cccnc1)/C(=C\c1ccc(-c2ccc(Br)cc2)o1)S(=O)(=O)c1ccccc1	0.6	-12.3	51.7*	22.4	0.6	105.6*	64.5*
CCCc1nc2ccccc2c(C(=O)OCC(=O)NCc2ccc3c(c2)OCO3)c1CC	-0.2	9.6	-28.6	-0.5	-0.2	.	.
COc1ccc(C(=O)C(CN2CCOCC2)c2ccccc2)cc1F (configuration not stated)	-4.8	.	33.1*	2.5	-0.3	45.5*	6.7
COc1ccc(C(=O)/C(=C\c2ccco2)N2C=CC=CC2=C(C#N)C#N)cc1	-2.8	.	69.7*	.	1.6	117.4*	41.1*
N#Cc1ccc(-c2ccc(OCC(=O)NCCCN3CCCC3=O)cc2)cc1	1.6	-8.0	1.9	-13.1	-0.3	.	.
Cc1ccc(C)c(NC(=O)Cn2cnc3c(oc4ccccc43)c2=O)c1	2.6	14.7	-12.8	-13.1	-0.2	.	.
Cc1c(/C=N/Nc2nc3ccccc3[nH]2)c2ccccc2n1C	-2.0	2.0	32.2*	18.8	.	108.3*	52.1*
CC(=O)N(CCCc1ccc(C(C)(C)C)cc1)CCCN(C)C	-1.2	.	-14.4	9.1	-0.1	.	.
C[C@H](CO)N1C[C@H](C)[C@@H](CN(C)S(=O)(=O)c2ccccc2)Oc2c(NS(=O)(=O)c3ccccc3)cccc2C1=O	.	2.9	.	.	.	.	.
O=S(=O)(C/C(=C/CO)S(=O)(=O)c1ccccc1)c1ccccc1	-0.7	-3.3	40.4*	14.1	14.7*	87.3*	20.0
O=C(Nc1cccc(Cl)c1)Nc1nccs1	2.7	-21.6	34.8*!	-7.2	-0.4	24.3	23.0
O=C(Nc1ncc(Cl)cc1Cl)c1c(F)cccc1Cl	-0.1	.	4.0	10.2	-0.3	.	.
Cc1ccccc1-n1c(N)c(C(=O)Nc2ccc(F)cc2)sc1=S	3.7	18.9	-19.8	-3.1	-0.1	.	.
CC(C)(C)C(=O)N1CCc2cc(-c3csc(N)n3)ccc21	-0.4	.	-12.5	.	-0.1	.	.
Cc1ccc(N=C2NC(=O)/C(=C\c3ccc(C)s3)S2)cc1	3.3	-14.8	-10.5	-4.7	0.3	.	.
SMILES	S1P4 agonist	Pf gametocyte	S1P4 antagonist	S1P3 antagonist	Hsp70 activator	S1P4 antag conf	S1P1 antagonist
Cc1ccc2c(C)c(C(=O)Nc3c(C)n(C)n(-c4ccccc4)c3=O)oc2c1C	-0.7	-15.1	29.1*	-6.2	-0.1	61.4*	30.3
O=C(CSCCO)Nc1cccc(C(F)(F)F)c1	0.9	-6.4	35.6*	1.3	-0.2	4.4	2.8
CCOC(=O)N1C/C(=C\c2ccccc2)C(=O)/C(=C/c2ccccc2)C1	-1.4	.	43.4*	17.0	.	116.2*	-24.4
COc1ccccc1C1=Nn2c(COc3ccccc3)nnc2SC1	-0.5	.	-9.0	3.9	-0.2	.	.
CCCCCOCC1CC(C/C(C)=N/NC(N)=S)C(=O)O1 (configuration not stated)	1.1	2.6	-4.3	-8.2	-0.2	.	.
O=[N+]([O-])c1cnc(Sc2ccncn2)s1	0.7	14.4	35.0*	11.4	.	115.5*	111.6*
CC1CC(C)(C)Nc2ccc(OC(=O)c3ccco3)cc21 (configuration not stated)	-0.1	.	12.4	18.7	-0.8	.	.
CCCNC(=S)N1CCC(NC(=O)Nc2ccc(C)cc2)CC1	1.7	.	-11.8	1.2	0.2	.	.
C[C@H](CO)N1C[C@H](C)[C@@H](CN(C)C(=O)Nc2ccc3c(c2)OCO3)Oc2c(NC(=O)Nc3ccc(C(F)(F)F)cc3)cccc2C1=O	.	10.2	.	.	.	.	.
O=C(NCc1cccnc1)/C(=C/c1ccc(-c2ccc(Cl)cc2)o1)S(=O)(=O)c1ccccc1	-1.5	.	48.8*	.	2.9	101.0*	43.0*
O=S(=O)(Nc1cccc2ncccc12)c1cccs1	-0.7	.	54.0*	3.6	-0.1	106.1*	90.7*
O=S(=O)(c1ccc(Cl)c(Cl)c1)c1snnc1-c1ccccc1	-0.4	.	56.0*	.	-0.3	114.4*	74.9*
COc1ccc(C(=O)C2CCCN(Cc3c[nH]c4ccccc34)C2)c(OC)c1 (configuration not stated)	0.2	.	-13.8	9.4	-0.4	.	.
CCOC(=O)COc1ccc2ccccc2c1/C=C/[N+](=O)[O-]	-0.6	-3.7	48.7*	9.0	0.6	120.0*	154.9*
COc1ccc(N=Nc2n(C)c3ccccc3[n+]2C)cc1	-1.4	.	30.4*	-44.5	.	-0.4	35.3
Cc1cc(NC(=O)/C=C/c2ccccc2)c(C(C)C)cc1O	0.9	9.9	93.7*	8.2	-0.3	108.9*	13.3
CCOc1ccc(C(=O)Oc2ccc(NC(C)=O)cc2)cc1	0.5	.	-15.4	-10.8	-0.1	.	.
Nc1cccc2c1C(=O)N(C(=O)c1cccc(S(=O)(=O)N3CCCCCC3)c1)C2=O	-0.5	.	28.6	.	-0.1	.	.
O=C(/C=C/c1ccccc1[N+](=O)[O-])c1ccccc1Br	-0.9	-14.3	36.3*	-5.8	0.4	79.0*	27.7
CC(C)(OC1OC(CO)C(O)C(O)C1O)[C@H]1Oc2ccc3ccc(=O)oc3c2[C@H]1O (some centres not stated)	0.9	-14.3	3.6	-19.7	0.1	.	.
Nc1ccc2c(C(F)(F)F)cc(=O)oc2c1	0.2	.	46.3*	5.3	-0.2	45.3*	35.3
